Several values for one entry are separate records, joined by “and”; a condition that tells them apart may be missing. Equal values may be shown once. Some structures have more than one record in an assay (separate samples or runs), and their calls can disagree. Activity calls are given as the source filed them. The calls were made as follows: active = hit-call score of the fitted dose curve at least 0.9, where 1 is the maximum; inactive = score below 0.9.
Columns and labels:
Details in all cases: mRNA level, 48 h; actives raise or lower the signal
[1] = read-out: JUN Transcription Factor, JUN (gene 3725); experiment: LTEA_HepaRG_JUN: Life Technologies and Expression Analysis (LTEA) Assay for JUN Transcription Factor using HepaRG (AID 2283513)
Summary of the method: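 Differentiated HepaRG cells were exposed to chemicals for 48 h in serum-free induction medium, 8 concentrations from 100 uM in half-log steps, 0.5% DMSO vehicle, in duplicate. JUN mRNA was quantified by TaqMan qRT-PCR, normalized to ACTB, GAPDH, POLR2A.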

[2] = read-out: Lipase C (LIPC), LIPC (gene 3990); experiment: LTEA_HepaRG_LIPC: Life Technologies and Expression Analysis (LTEA) Assay for Lipase C (LIPC) using HepaRG (AID 2283514)
Summary of the method: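 Differentiated human HepaRG cells in serum-free induction medium were exposed in duplicate for 48 h to eight concentrations (top 100 uM, half-log steps, 0.5% DMSO). LIPC mRNA was quantified by TaqMan qRT-PCR, normalized to ACTB, GAPDH and POLR2A, with bidirectional fitting versus DMSO.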

[3] = read-out: MicroRNA 122 (MIR122), gene 406906; experiment: LTEA_HepaRG_MIR122: Life Technologies and Expression Analysis (LTEA) Assay for MicroRNA 122 (MIR122) using HepaRG (AID 2283516); also: the transcript read is the microRNA miR-122
Summary of the method: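 Differentiated human HepaRG cells were exposed 48 h in serum-free induction medium to eight half-log concentrations (top 100 uM, 0.5% DMSO). Transcript level was measured by TaqMan qRT-PCR, normalized to ACTB, GAPDH and POLR2A, and fitted bidirectionally versus DMSO.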

[4] = read-out: matrix metalloproteinase-10 (MMP10), MMP10 (gene 4319); experiment: LTEA_HepaRG_MMP10: Life Technologies and Expression Analysis (LTEA) Assay for matrix metalloproteinase-10 (MMP10) using HepaRG (AID 2283517)
Summary of the method: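 HepaRG, collagen I, ~100,000 cells/well; serum-free induction medium; 48 h exposure, duplicate, 8-pt half-log to 100 uM, 0.5% DMSO. Readout: TaqMan qRT-PCR, normalized to ACTB/GAPDH/POLR2A; bidirectional fit vs DMSO.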

[5] = read-out: MYC, MYC (gene 4609); experiment: LTEA_HepaRG_MYC: Life Technologies and Expression Analysis (LTEA) Assay for MYC using HepaRG (AID 2283518)
Summary of the method: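 Differentiated human HepaRG cells, plated 48 h then switched to serum-free induction medium, were exposed in duplicate for 48 h to 8-point half-log series up to 100 uM in 0.5% DMSO. MYC mRNA measured by qRT-PCR, normalized to ACTB/GAPDH/POLR2A.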

[6] = read-out: matrix metalloproteinase-3 (MMP3), MMP3 (gene 4314); experiment: LTEA_HepaRG_MMP3: Life Technologies and Expression Analysis (LTEA) Assay for matrix metalloproteinase-3 (MMP3) using HepaRG (AID 2283519)
Summary of the method: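 Differentiated human HepaRG cells, plated 48 h on collagen I, were exposed in duplicate for 48 h in serum-free induction medium to eight half-log concentrations up to 100 uM in 0.5% DMSO. MMP3 mRNA was quantified by TaqMan qRT-PCR, normalised to ACTB, GAPDH and POLR2A.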

[7] = read-out: Paternally Expressed 10 (PEG10), PEG10 (gene 23089); experiment: LTEA_HepaRG_PEG10: Life Technologies and Expression Analysis (LTEA) Assay for Paternally Expressed 10 (PEG10) using HepaRG (AID 2283520)
Summary of the method: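 Differentiated HepaRG cells, plated 48 h then switched to serum-free induction medium, were exposed in duplicate for 48 h to eight half-log concentrations topping at 100 uM in 0.5% DMSO. PEG10 mRNA was quantified by TaqMan qRT-PCR, normalised to ACTB, GAPDH and POLR2A.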

[8] = read-out: Protein phosphatase 2A (PPP2R4), PTPA (gene 5524); experiment: LTEA_HepaRG_PPP2R4: Life Technologies and Expression Analysis (LTEA) Assay for Protein phosphatase 2A (PPP2R4) using HepaRG (AID 2283522)
Summary of the method: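 Differentiated HepaRG cells in serum-free induction medium were exposed in duplicate for 48 h to eight concentrations, top 100 uM with half-log dilutions, in 0.5% DMSO. PPP2R4 mRNA was quantified by TaqMan qRT-PCR, normalized to ACTB, GAPDH and POLR2A.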

[9] = read-out: Lipoprotein lipase (LPL), LPL (gene 4023); experiment: LTEA_HepaRG_LPL: Life Technologies and Expression Analysis (LTEA) Assay for Lipoprotein lipase (LPL) using HepaRG (AID 2283515)
Summary of the method: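 Differentiated human HepaRG cells in serum-free induction medium were exposed in duplicate for 48 h to eight half-log concentrations (top 100 uM) in 0.5% DMSO. LPL mRNA was quantified by TaqMan qRT-PCR, normalized to ACTB, GAPDH and POLR2A.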

[10] = read-out: Nuclear factor NF-kappa-B p105 subunit (Homo sapiens) (UniProt P19838); experiment: LTEA_HepaRG_NFKB1: Life Technologies and Expression Analysis (LTEA) Assay for Nuclear Factor Kappa B Subunit 1 (NFKB1) using HepaRG (AID 2283521);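 also: TaqMan qRT-PCR transcript normalised to ACTB GAPDH and POLR2A housekeeping genes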
Summary of the method: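 NFKB1 transcript was measured by TaqMan qRT-PCR on Fluidigm arrays, normalised to three housekeeping genes and fitted in both directions against 0.5% DMSO. HepaRG cells were dosed in duplicate for 48 h in serum-free induction medium, eight half-log steps from 100 uM.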

Measured: AC50

Sequence of Nuclear factor NF-kappa-B p105 subunit (Homo sapiens) (P19838 whole entry, looked up): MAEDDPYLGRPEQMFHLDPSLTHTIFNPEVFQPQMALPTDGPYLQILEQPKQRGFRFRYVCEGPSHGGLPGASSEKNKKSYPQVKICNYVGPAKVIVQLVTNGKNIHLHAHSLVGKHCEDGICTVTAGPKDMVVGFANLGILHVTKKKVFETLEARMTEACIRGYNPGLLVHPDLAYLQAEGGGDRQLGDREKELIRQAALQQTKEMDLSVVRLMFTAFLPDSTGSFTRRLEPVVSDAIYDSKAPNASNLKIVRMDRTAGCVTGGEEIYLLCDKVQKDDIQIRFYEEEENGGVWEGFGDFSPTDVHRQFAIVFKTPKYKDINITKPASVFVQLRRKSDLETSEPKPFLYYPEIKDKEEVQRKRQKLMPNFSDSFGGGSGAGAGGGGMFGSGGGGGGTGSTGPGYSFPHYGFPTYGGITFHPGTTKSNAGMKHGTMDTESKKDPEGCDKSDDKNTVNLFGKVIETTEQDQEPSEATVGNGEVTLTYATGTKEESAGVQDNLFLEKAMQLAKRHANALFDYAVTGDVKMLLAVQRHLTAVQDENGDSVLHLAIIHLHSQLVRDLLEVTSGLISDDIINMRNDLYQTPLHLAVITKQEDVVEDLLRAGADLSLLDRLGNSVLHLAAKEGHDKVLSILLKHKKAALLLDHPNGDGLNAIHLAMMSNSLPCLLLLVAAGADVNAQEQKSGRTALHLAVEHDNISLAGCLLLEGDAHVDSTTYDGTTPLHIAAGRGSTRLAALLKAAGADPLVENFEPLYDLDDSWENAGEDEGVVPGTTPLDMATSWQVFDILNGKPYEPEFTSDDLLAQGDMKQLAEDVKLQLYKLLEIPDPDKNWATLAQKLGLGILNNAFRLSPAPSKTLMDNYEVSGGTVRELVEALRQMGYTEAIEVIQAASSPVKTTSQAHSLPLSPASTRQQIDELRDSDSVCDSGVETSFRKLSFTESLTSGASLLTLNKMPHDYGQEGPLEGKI

S=C(S)NCCNC(=S)S.[Mn+2].[S-]C([S-])=NCCN=C([S-])[S-].[Zn+2]
inactive: [1] | [5] | [6]
active: [1] 1.36 µM and 1.75 µM | [2] 1.21 µM and 1.2 µM and 1.48 µM | [3] 780 nM and 954 nM and 816 nM | [4] 846 nM and 655 nM | [5] 4.59 µM and 3.61 µM | [7] 110 nM and 262 nM and 190 nM | [8] 960 nM and 2.26 µM

CCCCCCC(C)OC(=O)COc1nc(F)c(Cl)c(N)c1Cl (configuration not stated)
inactive: [1] | [2] | [9] | [3] | [4] | [5] | [6] | [7] | [10] | [8]

CCSC(=O)N(CC(C)C)CC(C)C
inactive: [1] | [2] | [3] | [4] | [5] | [6] | [7] | [10] | [8]

O=C(c1ccc(O)cc1O)c1ccc(O)cc1O
inactive: [1] | [2] | [9] | [3] | [4] | [5] | [6] | [7] | [10] | [8]

COC(=O)c1ccc(I)cc1S(=O)(=O)NC(=O)Nc1nc(C)nc(OC)n1
inactive: [1] | [2] | [9] | [3] | [4] | [5] | [6] | [7] | [8]

Oc1ccc(C(c2ccc(O)cc2)C(Cl)(Cl)Cl)cc1
active: [1] 91.7 µM | [2] 78.8 µM | [9] 85 µM | [3] 87.5 µM | [4] 78.6 µM | [5] 78 µM | [6] 90.5 µM | [7] 74.8 µM | [8] 82.3 µM

c1ccc2[nH]c(-c3cscn3)nc2c1
active: [5] 40 µM | [7] 26.6 µM
inactive: [1] | [2] | [3] | [4] | [6] | [10] | [8]

CC(C)CCCCCCc1ccc(O)cc1
inactive: [1] | [2] | [3] | [4] | [5] | [6] | [7] | [10] | [8]

O=C(Nc1ccc([N+](=O)[O-])cc1Cl)c1cc(Cl)ccc1O
active: [1] 2.42 µM | [2] 4.31 µM | [4] 3.43 µM | [5] 2.28 µM | [6] 4.24 µM | [7] 1.99 µM | [8] 3.47 µM
inactive: [3] | [10]

C#C[C@]1(O)CC[C@H]2[C@@H]3CCC4=CC(=O)CC[C@@H]4[C@H]3CC[C@@]21CC
active: [7] 2.38 µM
inactive: [1] | [2] | [9] | [3] | [4] | [5] | [6] | [10] | [8]

c1ccc(Nc2ccccc2)cc1
inactive: [1] | [2] | [3] | [4] | [5] | [6] | [7] | [10] | [8]

Cc1nn(C)c(Oc2ccccc2)c1C=NOCc1ccc(C(=O)OC(C)(C)C)cc1
active: [2] 24.2 µM | [9] 11.2 µM | [3] 30.3 µM | [4] 50 µM | [5] 8.62 µM | [6] 34.4 µM | [7] 1.15 µM | [8] 5.33 µM
inactive: [1]

CCOC(=O)C(C)Oc1ccc(Oc2nc3ccc(Cl)cc3o2)cc1 (configuration not stated)
inactive: [1] | [2] | [9] | [3] | [4] | [5] | [6] | [7] | [10] | [8]
